SMILES strings stand for the structures. Among all 330,000 compounds or so, about 4,900 (1.5%) were called active. The sample holds actives, similar compounds and a random draw of the others, so the mix is not that of the screen.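 The calls were made as follows: active = inhibition above the mean inhibition across the screen plus 3 SD (cut at about 25% in these data); inactive = the rest.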

As usually defined, the inhibition is the relative decrease from the control value, in per cent.

Sequence of Platelet-activating factor acetylhydrolase (Homo sapiens) (Q13093 whole entry, looked up): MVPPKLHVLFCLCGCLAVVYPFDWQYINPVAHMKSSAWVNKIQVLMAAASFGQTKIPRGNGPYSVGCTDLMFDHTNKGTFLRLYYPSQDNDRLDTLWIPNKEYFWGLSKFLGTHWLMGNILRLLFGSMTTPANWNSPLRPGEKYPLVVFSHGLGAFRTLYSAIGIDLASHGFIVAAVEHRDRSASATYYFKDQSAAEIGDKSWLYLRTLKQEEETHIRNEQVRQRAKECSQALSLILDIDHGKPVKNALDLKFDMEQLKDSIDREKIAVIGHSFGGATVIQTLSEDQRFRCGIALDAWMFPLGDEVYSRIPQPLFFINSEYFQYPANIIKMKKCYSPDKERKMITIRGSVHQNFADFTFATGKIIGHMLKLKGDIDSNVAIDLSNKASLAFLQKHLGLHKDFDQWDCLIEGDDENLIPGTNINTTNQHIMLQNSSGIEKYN

The experiment concerns the target Platelet-activating factor acetylhydrolase (Homo sapiens) (UniProt Q13093). In words: inhibition of plasma PAF acetylhydrolase – biochemical, fluorescence polarization, human, primary screen (AID 463082).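 Also: inhibitors block binding of the rhodamine activity-based probe so polarization drops; 0% = enzyme with DMSO and 100% = wells lacking pPAFAH.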 The following applies: recombinant pPAFAH, FP-rhodamine probe fluorescence polarization; at 3.39 µM; stronger effect = higher value.
Turning to `O=C(c1ccco1)N(Cc1nc2ccccc2c(=O)[nH]1)C1CCCC1`, the inhibition was 2.71% (inactive).
As for `CC(NC(=S)NC1CCCCC1)C(c1ccccc1)N1CCOCC1` (centres undefined), the inhibition was 2.17% (inactive).
The value for `CN(C)S(=O)(=O)c1ccc(N2CCCC2)c(C(=O)NCc2ccccc2)c1` was 27.1% (active).
Next, `Cc1ccccc1Cn1nc(C)c(NC(=O)C(F)(F)F)c1C`: -5.3% (inactive).
Next, `CC(C)Oc1c(Br)cc(Br)cc1/C=N/NC(N)=S`: 1.45% (inactive).
As for `Cc1cc(O)c(Sc2ccccc2)c(=O)o1`, the inhibition was 3.25% (inactive).
Turning to `COc1ccc(-c2nn(-c3ccccc3)cc2/C=C\C(=O)Nc2ccc(C(=O)O)cc2)cc1`, the inhibition is -67.2% (inactive).
The value for `Oc1ccc(N=Nc2nccs2)c(O)c1` was 37.2% (active).
The value for `N/C(=N\S(=O)(=O)c1ccc(Cl)cc1)N1CCOCC1` was 7.38% (inactive); that for `COc1ccc(C(CNC(=O)c2cccc(NS(=O)(=O)c3ccc(C)c(F)c3)c2)N2CCCC2)cc1` (centres undefined) was 5.75% (inactive); that for `OCCCC1CCCCN1Cc1nc(Cc2ccccc2Cl)no1` (centres undefined) was -2.08% (inactive).
With `CCOC(=O)c1sc(NC(=O)COc2ncnc3ccccc23)c(C(=O)OCC)c1C`, the inhibition is 0.72% (inactive).
For `CN(CC(=O)Nc1ccc(OC(F)F)cc1)S(=O)(=O)/C=C/c1ccccc1`, the inhibition was 5.82% (inactive).
The value for `Nc1cccc(S(=O)(=O)Nc2ccc(SC(F)F)cc2)c1` was 26.6% (active); that for `Cc1ccc(S(=O)(=O)NCc2csc(C)n2)c(C)c1` was 57.6% (active); that for `COc1ccc(OC)c(-c2csc(NC(=O)COC(=O)C3CC3)n2)c1` was 5.42% (inactive).
The value for `COC(=O)CN1C(=O)[C@H]2[C@@H](/C=C/c3ccccc3)N3C(=O)CN(Cc4ccccc4)C(=O)[C@@]3(Cc3ccccc3)[C@H]2C1=O` was 3.66% (inactive); that for `O=C(Oc1cccc(C(=S)N2CCOCC2)c1)c1cccc(Cl)c1` was 7.68% (inactive).
Next, `Cc1ccc(C(=O)CN2C(=O)NC3(CCc4ccccc43)C2=O)c(C)c1` (centres undefined): -8.87% (inactive); `O=C(Nc1ccc(F)cc1)N1CCCC(c2nc3c(nnn3Cc3ccccc3Cl)c(=O)[nH]2)C1` (centres undefined): 1.47% (inactive); `Cc1nc(NC(=O)c2cccc(Cl)c2)sc1-c1csc(Nc2cccc(Cl)c2)n1`: 11.3% (inactive).
Consider `Cc1ccc2nc(SCC(=O)Nc3cccc4ccccc34)nc(=O)n2c1`, for which the inhibition was 3.47% (inactive).
Next, `COc1ccc(/C=C/C(=O)N2CCCC2)cc1OC`: 0% (inactive); `CC(CC(=O)Nc1ccc(F)cc1F)S(=O)(=O)c1ccc2c(c1)NC(=O)CO2` (centres undefined): 0.8% (inactive).
Next, `Cc1ccc(C2SCC(=O)N2c2ccccc2)cc1` (centres undefined): 2.44% (inactive).
Consider `COc1ccc(NS(=O)(=O)c2cccc(C(=O)NCCc3ccc(S(N)(=O)=O)cc3)c2)cc1`, for which the inhibition was 26.8% (active).
Next, `O=C1CCC([N+](=O)[O-])C(c2ccccc2Br)N1` (centres undefined): 2.25% (inactive).
Next, `C=C(C)COc1ccc(-c2n[nH]c(C)c2-c2ccccc2)c(O)c1`: 13.4% (inactive); `COc1ccc(-c2cc(=O)oc3cc(OCC(=O)N(C)C4CCS(=O)(=O)C4)ccc23)cc1` (centres undefined): 2.24% (inactive).
The value for `O=C(Nc1ccccc1)c1ccc2nsnc2c1` was -5.05% (inactive); that for `COc1cc(C(=O)NCC(=O)NCCSc2ccc(Br)cc2)cc(OC)c1OC` was 2.53% (inactive); that for `Cc1snc(SCc2c(F)cccc2Cl)c1C#N` was 24.7% (active).
As to `O=c1c2c(-c3ccccc3)ccnc2[nH]n1-c1ccccc1`, the inhibition is 16.9% (inactive).
Next, `C=CCN(Cc1nc(-c2cc(OC)c3c(c2)OCO3)oc1C)C1CCS(=O)(=O)C1` (centres undefined): 30.4% (active); `CC(C)CNC(=O)C(=O)Nc1ccc(N(C)C)cc1`: -8.71% (inactive); `COc1cc([N+](=O)[O-])ccc1NC(=O)COC(=O)CCOc1ccc(C)cc1`: 6.88% (inactive).
Next, `O=C(NN=Cc1ccc(N2CCOCC2)cc1)c1cc2ccccc2cc1O`: 23.5% (inactive).
On to `O=C(Nc1ccc2c(c1)OCO2)C1CC(c2c(F)cccc2Cl)=NO1` (centres undefined), for which the inhibition was 1.16% (inactive).
The value for `Cc1cc(F)ccc1S(=O)(=O)Nc1ncnc2scc(-c3ccc(F)cc3)c12` was 30.3% (active); that for `O=C1N[C@H](Cc2c[nH]c3ccccc23)COC(=O)[C@H](Cc2ccc(F)cc2)C/C=C\C[C@H]1CC(=O)N(CCO)Cc1ccccc1` was 21.3% (inactive).
With `COc1ccc(S(=O)(=O)NCc2cccnc2)cc1NC(=O)c1ccc(C)cc1`, the inhibition was 0.8% (inactive).
Next, `CC(C)C1N=C2c3ccccc3N=C(SCC(=O)c3ccc(O)c(O)c3)N2C1=O` (centres undefined): 55.4% (active); `COC(=O)CCCC1=CC2=CC(=O)C(C)(OC(=O)c3cccs3)C(=O)C2=CN1CC(C)C` (centres undefined): 5.09% (inactive).
Regarding `O=C(CCc1nnc2ccc(NCc3ccco3)nn12)Nc1cc(F)ccc1F`, the inhibition was 32.9% (active).
For `CCCCC(=O)Nc1ccc2c(c1)C(=O)NC2=O`, the inhibition was 34.6% (active).
As to `COc1cccc(N2CC(NS(=O)(=O)c3ccc(Cl)cc3)CC2=O)c1` (centres undefined), the inhibition is 9.38% (inactive).
Next, `CNC(=S)N/N=C/c1cn(Cc2ccc(C)cc2)c2ccccc12`: 18.1% (inactive); `O=C(NCc1ccccn1)c1ccc2nc(-c3ccco3)c(-c3ccco3)nc2c1`: 65.8% (active).
The value for `CC(C)c1ccc(-c2noc(C3CCCN(S(C)(=O)=O)C3)n2)cc1` (centres undefined) was 26.1% (active).
Next, `O=C(CSc1ncnc2sccc12)NC1CCS(=O)(=O)C1` (centres undefined): 4.85% (inactive); `COCCCNC(=O)CC1C[C@H](C(=O)N2CCCCC2)[C@@]2(CCc3ccccc3)c3[nH]c4ccccc4c3CCN2C1=O` (some centres undefined): 1.17% (inactive); `Cn1cccc1C(C#N)c1ccccc1C#N` (centres undefined): 6.28% (inactive).
For the molecule `NC(=O)c1ccsc1NC(=O)c1ccco1`, the inhibition is 3.89% (inactive).
Next, `Cc1cc(/C=N/NC(=O)CC2(C)OCCO2)c(C)n1-c1ccc(Cl)c(Cl)c1`: 27.6% (active); `O=C(Nc1nnc(CCOCCOCCc2nnc(NC(=O)c3ccco3)s2)s1)c1ccco1`: 8.62% (inactive).
Regarding `Oc1cccc(/C=N/Nc2ccc(Cl)nn2)c1O`, the inhibition was 54.6% (active).
Next, `Nc1c(C(=O)NCc2ccccc2)sc2nc3c(cc12)C(=O)CCC3`: 9% (inactive); `Cc1cccc(NS(=O)(=O)c2ccc(C)c(C(N)=O)c2)c1`: 9.98% (inactive); `CC[C@]12c3[nH]c4cc(CCC(=O)N(C)C)ccc4c3CCN1C(=O)[C@@H](CC(=O)NCCCn1ccnc1)C[C@@H]2C(=O)N1CCN(C(=O)C2CC2)CC1`: -6.7% (inactive).
The value for `Cc1ccccc1NC(=O)CCNS(=O)(=O)c1ccc2[nH]c(=O)oc2c1` was 0.18% (inactive); that for `O=C(NCCCN1CCCC1=O)c1ccc(S(=O)(=O)Nc2ccccc2)cc1` was 28.1% (active).
Next, `O=C(COC(=O)c1ccc(S(=O)(=O)N2CCc3ccccc3C2)cc1)NC(=O)NCc1ccco1`: -5.65% (inactive); `Cc1c(C(=O)N/N=C/c2ccccc2)[nH]c2c([N+](=O)[O-])cccc12`: 2.71% (inactive).
For the molecule `CC(C)(C)NC(=O)C(c1ccc(Cl)cc1)N(CCO)C(=O)c1snc(C(N)=O)c1N` (centres undefined), the inhibition was -1.41% (inactive).
Next, `CCOC(=O)c1c(-c2ccccc2)oc2cc(Br)c(O)c(C=O)c12`: 30.1% (active); `Cc1nn(CC(=O)Nc2ccc3c(c2)OCO3)c(C)c1[N+](=O)[O-]`: -3.11% (inactive).
Next, `COc1cccc(CNC(=O)c2nnn(CC(=O)Nc3cc(Cl)ccc3C)c2N)c1`: -8.08% (inactive); `N[C@@H](Cc1ccccc1)C(=O)N1CCC(C(=O)NCC(=O)Nc2ccc(F)cc2)CC1`: 2.49% (inactive).
`O=C(N/N=C/c1cccnc1)c1cc2ccccc2cc1O`: the inhibition is 58% (active).
Next, `COc1ccccc1NC(=O)CCN1CCN(c2ccc(Cl)cc2)CC1`: 6.99% (inactive); `CCOC(=O)c1ccc2c(c1)nc(SCC(=O)NC(C)C)n2CC`: 3.79% (inactive); `O=C(Cn1cc(C(F)(F)F)ccc1=O)Nc1ccc2c(c1)OCCO2`: 0.39% (inactive).
Next, `COc1ccc(-n2c(SCC(=O)OC(C)C)nnc2-c2ccccn2)cc1`: 6.1% (inactive); `Cc1cc(C(=O)CSc2nc(N)cc(=O)[nH]2)c(C)n1-c1cccc(F)c1`: 56.4% (active); `O=C(N/N=C/c1c[nH]c2ccccc12)c1cc2ccccc2o1`: 15.3% (inactive).
The value for `Cc1ccc(S(=O)(=O)N2CCN(CC(=O)N/N=C/c3cc([N+](=O)[O-])ccc3Cl)CC2)cc1` was 3.66% (inactive).
As for `Cc1nc2ccccc2c(=O)n1-c1ccc(F)c(NC(=O)c2cccs2)c1`, the inhibition was -0.28% (inactive).
The value for `N#CC1=C(N)Oc2c(ccc3cccnc23)C1c1ccncc1` (centres undefined) was 11.9% (inactive); that for `S=C(NCCc1ccccc1)NCC1CCCO1` (centres undefined) was 3.38% (inactive).
As for `CCOc1ccc(N(C)S(=O)(=O)c2cnc[nH]2)cc1`, the inhibition is 4.67% (inactive).
The value for `Cc1nn(C(C)C(=O)N2CCOCC2)c(=O)c2nn(-c3ccccc3)c(C)c12` (centres undefined) was -0.47% (inactive); that for `Cc1cccc(C)c1N1CCN(S(=O)(=O)N2CCCCC2)CC1` was 0.66% (inactive).
For the molecule `CC1=NNC(=O)C1CCC(=O)N/N=C(\C)c1ccc(Cl)cc1` (centres undefined), the inhibition is 3.21% (inactive).
Next, `CN1CCN(c2ccc(S(=O)(=O)N3CCCCC3)cc2NC(=O)Cc2ccccc2F)CC1`: -3.62% (inactive).
In the case of `COc1ccc(C(=O)NC(=S)Nc2ccccc2N2CCN(S(C)(=O)=O)CC2)cc1OC`, the inhibition is 51.7% (active).
With `Cc1ccc(S(=O)(=O)N(CC(=O)Nc2cccnc2)c2ccc(Br)cc2)cc1`, the inhibition was 3.28% (inactive).
The value for `O=C(O)/C(=C/c1cccnc1)NC(=O)c1ccccc1` was -3.24% (inactive); that for `COC(=O)[C@@]12CCCN1[C@H](c1ccc(-c3ccc(F)cc3)c(OC)c1)[C@H]1C(=O)N(C)C(=O)[C@H]12` was -3.21% (inactive).
With `CCc1ccc(CN(C)Cc2nc(Cc3ccccc3)no2)nc1`, the inhibition is 1.77% (inactive).

For the origin of these results see PubChem BioAssay AID463082 (The Scripps Research Institute Molecular Screening Center, 2010).
